Screens: PubChem BioAssay, National Center for Advancing Translational Sciences (NCATS)
12-LOX inh: inhibitors of human 12S-lipoxygenase ALOX12; purified 12hLO, xylenol orange hydroperoxide absorbance; Potency, µM (titrated, usually from 108 µM), without a hit: at the highest dose activity change, negative = inhibition, usual class: inhibitors; 580,000 compounds, 1.1% hits; AID 1671190; also: potency is read from the fitted curve at half-maximal effect; % is scaled to controls: 0 for no effect and ±100 for the full control effect
Target sequence (P18054 whole entry, looked up): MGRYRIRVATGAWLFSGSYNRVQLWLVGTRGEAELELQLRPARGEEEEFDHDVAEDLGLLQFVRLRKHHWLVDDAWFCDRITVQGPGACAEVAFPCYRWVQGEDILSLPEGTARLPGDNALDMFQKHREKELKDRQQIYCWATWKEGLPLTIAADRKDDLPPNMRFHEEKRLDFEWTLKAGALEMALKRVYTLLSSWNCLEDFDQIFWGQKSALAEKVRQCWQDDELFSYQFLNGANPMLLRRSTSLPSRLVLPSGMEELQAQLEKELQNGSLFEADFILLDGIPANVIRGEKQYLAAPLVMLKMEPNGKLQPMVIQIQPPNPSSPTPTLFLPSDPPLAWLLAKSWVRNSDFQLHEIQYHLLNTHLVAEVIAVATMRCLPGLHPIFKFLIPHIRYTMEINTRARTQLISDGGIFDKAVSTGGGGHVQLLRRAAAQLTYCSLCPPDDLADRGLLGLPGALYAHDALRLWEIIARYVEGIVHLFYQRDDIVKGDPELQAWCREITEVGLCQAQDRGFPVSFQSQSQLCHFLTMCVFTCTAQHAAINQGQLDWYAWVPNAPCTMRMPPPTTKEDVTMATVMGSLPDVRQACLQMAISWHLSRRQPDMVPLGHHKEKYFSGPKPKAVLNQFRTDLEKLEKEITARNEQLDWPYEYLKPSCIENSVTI
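Hydroperoxide product was detected by ferrous iron/xylenol orange as the 573 to 405 nm absorbance ratio. Arachidonic acid at 40 uM (final) was turned over for 30 min at room temperature by 150 nM human 12hLO, pH 7.0 Hepes buffer, after 15 min compound preincubation.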
PINK1 expr mod: modulators of PINK1 expression; PINK1 immunofluorescence, high-content cytometry, 24 h; Potency, µM (highest dose often 76.6 µM), for the others: top-dose activation (PINK1 increase), usual class: activators; 410,000 compounds, 0.2% hits; active = well fitted activation curve with a large enough effect; inconclusive = small, poorly fitted or top-dose-only effect; cell line not stated here; also: potency is read from the fitted curve at half-maximal effect; % of control where 0% means no effect; nearly all actives have a fitted effect of over 65% in size
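Stable cell line, 250 cells/well, 12 h attachment; compounds pinned at 5 concentrations, 24 h; CCCP control. Fixed with nuclear dye, primary antibodies 12 h at 10 degrees C, secondary plus cell stain; laser-scanning cytometer read.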
S-ASM inh: blocks human secretory acid sphingomyelinase. P17405. placental ASM, HMU-PC fluorogenic substrate, 60 min. Potency, µM (highest dose often 57.5 µM), for inactives: top-dose activity change, negative = inhibition, actives largely listed as inhibitors. 340,000 compounds, 0.006% hits. AID 504937; also: potency is read from the fitted curve at half-maximal effect
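Steps: dispense placental human ASM, pin compound, wait 10 min at room temperature, add HMU-PC0 substrate at 9 uM final, incubate 60 min at 37 °C, add stop solution raising pH to 10, read fluorescence.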
MmCpn inh: inhibitors of Methanococcus maripaludis chaperonin TRiC (MmCpn) | 330,000 compounds, 0.031% hits | purified Mm-Cpn ATPase, ADP Transcreener TR-FRET | Potency, µM (top dose mostly 76.9 µM), inactives show top-dose activity, negative = inhibition, actives largely listed as inhibitors | AID 504842; also: potency is read from the fitted curve at half-maximal effect; % is scaled to controls: 0 for no effect and ±100 for the full control effect; nearly all actives have a fitted effect of over 80% in size
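Quantitative HTS used 25 nM Mm-CPN and 10 uM ATP in magnesium/KCl Tris buffer, pH 7.4, with 1 mM DTT. Hydrolysis ran 30 min at 37°C; ADP was read by HTRF.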
CCT chaperon mod: modulators of cytosolic chaperonin (CCT/TRiC) activity; activity change, % (no concentration beside the values), hits read low; purified chaperonin ATPase assay, HTRF ADP detection, 30 min; AID 651819; 360,000 compounds, 0.3% hits; in the data active = activity change below about -30%; also: % is scaled to controls: 0 for no effect and ±100 for the full control effect
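We incubate TRiC, 40 or 20 nM final, with library compounds at 76 uM and 10 uM ATP for 30 min at 37 °C. ADP formed is detected with Transcreener HTRF reagents after 30 min at room temperature.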
p53 reactivator: re-activators of mutant p53 | H1299 p53-A138V BP100-luciferase reporter, luminescence, 24 h | Potency, µM (top dose mostly 92.2 µM), without a hit: top-dose activity change, positive = activation, hits mostly activators | 320,000 compounds, 0.063% hits; also: potency is read from the fitted curve at half-maximal effect; % of control where 0% means no effect; nearly all actives have a fitted effect of over 45% in size
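p53-null H1299 cells stably carrying temperature-sensitive p53-A138V and a BP100-luciferase reporter were pinned with compounds (4-point, 1:5 series) and held 24 hrs at 37 deg C. Luminescence was read 10 min after detection reagent.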
The depositor's hits bear a star; i = inactive; ? = inconclusive; / = no result given; ! = repeats disagree; [ ] = dose if it differs, or a comment. Sampled rows, rich in hits. Any-hit rate of the full collection: about 1.4%. Unless noted, calls follow the shape of the dose curve; as a rule, active = well fitted curve in the direction sought with a large enough effect; inconclusive = small, poorly fitted or top-dose-only effect, or another doubt; inactive = no such curve, though single readings can be large; an effect the other way counts as inactive or inconclusive.

SMILES | 12-LOX inh | PINK1 expr mod | S-ASM inh | MmCpn inh | CCT chaperon mod | p53 reactivator
CCCn1c(=O)c2sc(N3CCC(C)CC3)nc2n(CC(=O)Nc2cc(Cl)ccc2C)c1=O | -15% | / | / | / | / | /
O=C(Cc1ccc(S(=O)(=O)N2CCCC2)s1)N1CCN(c2ccccc2)CC1 | 0% | -1% | -2% | -1% | -93* | -3%
CCn1c(CN2c3ccccc3Sc3ccccc32)n[nH]c1=S | 8.9µM* | 0% | -16% | 4% | 1 | -4%
Cc1ccc(-n2nc3cc(C)c(N)cc3n2)cc1 | 45µM* | 0% | i | -4% | -2 | ?
CC(C)(C)c1ccc(O)c(O)c1 | 35µM* | 1% | -1% | 1% | -1 | ?
CCOc1ccc(-c2cc3ccccc3[nH]2)cc1 | 13µM* | / | / | / | / | /
CC(=O)c1nnn(-c2nc(N3CCCC3)nc(N3CCCC3)n2)c1C | 52% | / | / | / | / | /
O=C1c2ccccc2NC(c2ccc(Cl)cc2Cl)N1O (configuration not stated) | 10µM* | 2% | -4% | 1% | -6 | 0%
CCOc1ccc(NC(=O)c2c(NCc3ccc(C)o3)sc3c2CCCCC3)cc1 | 40µM* | 2% | / | / | / | /
CN(C(=O)CN1CCN(c2cc(-c3ccc(-c4ccccc4)cc3)ncn2)CC1)c1ccccc1 | 45µM* | 13% | / | / | -2 | /
O=S(=O)(O)c1ccc(O)c2cc(Nc3ccccc3)ccc12 | 32µM* | 1% | 48% | / | -2 | /
Oc1c(Cl)cc(CN2CCOCC2)c2cccnc12 | ? | ? | 4% | -2% | 1 | -33%
COc1ccc(/C=C2\N=C(c3ccc(Br)cc3)NC2=O)cc1OC | -12% | / | / | / | / | /
N#CCc1ccc(OCCCN2CCC(C(O)(c3ccccc3)c3ccccc3)CC2)cc1 | ? | 0% | / | / | -3 | /
COc1cc(C(=O)Nc2cccc(C)c2C)ccc1OCC(=O)N1CCOCC1 | 178% | -1% | 3% | 3% | -34* | 1%
Cc1ccc(C(=O)/C=C/c2ccc(-c3cccc(Cl)c3Cl)o2)cc1 | 14µM* | / | / | / | / | /
S=c1nc(-c2ccccc2)[nH]n1-c1ccccc1 | ? | -2%[38.3 µM] | 2% | -2% | -3 | 1%
CCCCCCCCS(=O)(=O)CCCCCl | 10% | / | / | / | / | /
COc1ccc(C2C(C#N)=C(N)OC3=C2C(=O)CC(c2ccccc2)C3)cc1 (configuration not stated) | -47% | / | / | / | / | /
CC(=O)c1c(N2CCCC2)[nH]c(-c2ccccc2)nc1=S | 45µM* | ? | 2% | 2% | 3 | -1%
COc1cccc(CC(=O)N2CCCC3(C2)NC(=O)N(Cc2ccccc2)C3=O)c1 (configuration not stated) | 1% | / | / | / | / | /
CCOC(=O)C(=O)Nc1ccc(F)cc1 | 463% | -2% | 8% | 1% | -84* | 6%
CC(=O)C1=C(C)N(Cc2ccc(F)cc2)C(=S)NC1c1cccc(Cl)c1 (configuration not stated) | 45µM* | / | / | / | / | /
O=C(NCC(=O)N1CCSCC1)C1CCCN(S(=O)(=O)c2ccc(Cl)cc2)C1 (configuration not stated) | 1% | / | / | / | / | /
O=C1NC(c2ccccc2)Nc2c1sc(=S)n2-c1ccccc1 (configuration not stated) | 45µM* | 0% | -1% | 2% | -16 | 7%
SMILES | 12-LOX inh | PINK1 expr mod | S-ASM inh | MmCpn inh | CCT chaperon mod | p53 reactivator
CC(C)c1ccc(NS(=O)(=O)c2ccc3[nH]cc(C(=O)NC4CCCCC4)c(=O)c3c2)cc1 | 35µM* | 0% | / | / | / | /
COc1ccc(CNc2nccn(-c3ccc(C(C)C)cc3)c2=O)cc1OC | -12% | / | / | / | / | /
COc1ccc2cc(C3CN(C(=O)Cc4ccc(O)cc4)CCO3)ccc2c1 (configuration not stated) | -4% | / | / | / | / | /
COC(=O)CSc1nc2c(cnn2-c2ccc(F)cc2)c(=O)[nH]1 | 7% | -2% | 2% | -2% | -32* | 1%
COCc1cn(C[C@H]2C[C@@H](NCc3cccc4c3OCO4)[C@H](O)[C@@H]2O)nn1 | 3% | / | / | / | / | /
O=C(CCc1ccc(F)cc1)Nc1ccccc1-c1ccccc1 | -12% | / | / | / | / | /
O=C(NC1CCCCC1)O[C@@H]1CO[C@H]2[C@@H]1OC[C@@H]2n1nnnc1SCc1ccco1 | 3.5µM* | / | / | / | / | /
O=C(CC1C(=O)NCCN1C/C=C/c1ccccc1)NCCc1ccncc1 (configuration not stated) | 1% | -1% | 5% | 1% | -33* | -2%
COc1ccc(CNc2ccnc(-c3ccc4c(c3)OCO4)n2)c(OC)c1 | 20µM* | 11% | / | / | / | /
COCCCNCCCCOc1ccc(Br)cc1Cl | -15% | 3% | -2% | 1% | 0 | -7%
Oc1ccccc1-c1nc(NCc2cccnc2)c2ccccc2n1 | -13% | 1% | 9% | -4% | -1 | -3%
Cc1cc(OCC(=O)OCCCC(=O)c2ccc(F)cc2)ccc1Cl | -25% | / | / | / | / | /
COC(=O)c1cnn(-c2ccc(C(=O)Nc3cc(Cl)ccc3C)cc2)c1N | -10% | / | / | / | / | /
CC(C)(C)c1ccc(C(=O)N/C(=C\c2ccco2)C(=O)Nc2ccccc2C(=O)O)cc1 | 32µM* | 0% | 6% | 1% | 0 | 22%
CC(C)(C)c1ccc(C(=O)NNC(=S)NC(=O)c2cccnc2)cc1 | ? | -3% | -5% | -1% | 0 | 18%
Cc1ccc(CNC(=O)C(=O)c2c[nH]c3ccccc23)cc1 | -5% | / | / | / | / | /
COc1ccc2nc(NC(=O)c3cc(=O)c4ccc(C)c(C)c4o3)sc2c1 | -4% | / | / | / | / | /
O=c1[nH]c2ccc(-c3csc(Nc4ccc(Cl)cc4)n3)cc2o1 | -87% | / | / | / | / | /
CC(C)N(/C=C/C(=O)C(F)(F)F)C(C)C | 3% | / | / | / | / | /
COc1ccc2c(c1)[N+](C)(C)C(C)(C)C=C2C | 32µM* | 0% | 8% | 2% | -1 | 4%
CC(C)(CC(=O)NCc1ccc(Cl)cc1Cl)CC1=NS(=O)(=O)c2ccccc2N1 | ? | 45µM* | / | / | / | /
